About 83,000 compounds went through this panel and 20% of them were active in at least one assay; those are over-represented in the sample as a whole.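 Assay: single dose, 48 h. Readout: percent growth (0 = no net growth; negative = cell death). Active: <10.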 Values without a mark were called inactive. The source made the active and inactive calls.
test system: HL-60(TB) leukemia; assay: NCI-60 one-dose screen, 48 h (100 = growth as untreated, 0 = no growth, -100 = all killed); settings: 10 µM unless noted

Q: For O=S(=O)(Oc1ccc(-c2nnc(Nc3ccccc3)s2)cc1)C(F)(F)C(F)(F)C(F)(F)C(F)(F)C(F)(F)C(F)(F)F, which growth is on record?
A: 70.6%

Q: Which growth does the source give for CCN(CC)CCOc1ccc(C(=C(C)c2ccc(OC)cc2)c2ccc(OCCN(CC)CC)cc2)cc1 here?
A: -42.9% (active)

Q: Cc1ccc(S(=O)(=O)N/N=C/c2cn(-c3ccc(F)cc3)nc2-c2ccc(S(C)(=O)=O)cc2)cc1 was tested. Which growth did it give?
A: 97.5%

Q: Cc1ccc(-c2nn(-c3ccccc3)cc2/C=C/C(=O)c2ccc(NC(=O)CCCCCCC(=O)NO)cc2)cc1 was tested. Which growth did it give?
A: 109%

Q: With CCOC(=O)C1=C(C)N=C2Sc3ccccc3N2C1c1ccccc1 (stereo not given) as the compound, how does the growth read?
A: 61.9%

Q: With COC1=C(c2ccccc2)C(=O)C(OC)=C(c2ccccc2)C1=O as the compound, how does the growth read?
A: 5.79% (active)

Q: With O=C(CCCCCCN1CC(=O)N2[C@@H](c3ccccc3)c3[nH]c4ccccc4c3C[C@H]2C1=O)NO as the compound, how does the growth read?
A: 28.5%

Q: Which growth does the source give for Clc1ccc(N/N=c2/oc3ccccc3cc2-c2cc3ccccc3[nH]2)cc1 here?
A: 88.7%

Q: Nc1ncc(-c2ccc3ncnc(Nc4cccc(Cl)c4F)c3c2)cn1 was tested. Which growth did it give?
A: 90.5%

Q: With COc1ccc(C(=O)CSc2nc3c(c(Nc4ccc(S(N)(=O)=O)cc4)n2)CCCC3)cc1 as the compound, how does the growth read?
A: 101%

Q: How did the growth turn out when NS(=O)(=O)c1ccc(Nc2nc(Nc3ccccc3)nc(-n3nc(-c4ccccc4)cc3-c3ccccc3)n2)cc1 was run?
A: 4.82% (active)

Q: Which growth does the source give for O=C(NCCn1ccnc1)c1ccc(-c2nc3ccc4[nH]ncc4c3c3c2CCCC3)cc1 here?
A: 76.9%

Q: For C=CCn1c(SCC(=O)c2ccccc2)nnc1-c1c[nH]c2ccccc12, which growth is on record?
A: 95.6%

Q: For O=C(N/N=C\c1ccc([N+](=O)[O-])cc1)c1ccc2nc(-c3ccc(Br)cc3)[nH]c2c1, which growth is on record?
A: 1.86% (active)

Q: With Nc1nc(N)c2c(n1)NC(c1ccc(C(F)(F)F)cc1)CC(c1ccc(Nc3nc(NCCO)nc(N4CCOCC4)n3)cc1)=N2 (stereo not given) as the compound, how does the growth read?
A: 21.4%

Q: With COc1ccc(-n2c(/C=C3\C(=O)Nc4ccccc43)ccc2CO)cc1 as the compound, how does the growth read?
A: 92.7%

Q: Which growth does the source give for CN1CCN(c2nc(-c3cnc4ccccc4n3)cc3ccccc23)CC1 here?
A: -36.2% (active)

Q: Clc1ccc2c(NCCCn3ccnc3)c3oc4ccc(Cl)cc4c3nc2c1 was tested. Which growth did it give?
A: 78.6%

Q: Cc1ccc(CSc2nc(-c3ccc(Cl)cc3)c(C#N)c(N3CCNCC3)n2)cc1 was tested. Which growth did it give?
A: 43.3%

Q: CCOc1cccc(/C(N)=N/C(N)=N/c2nc3ccccc3s2)c1 was tested. Which growth did it give?
A: 72.2%

Q: For Cc1ccc(NC(=O)c2ccc(CN3CCN(C)CC3)c(C(F)(F)F)c2)cc1Oc1ccc(-c2[nH]nc3ncnc(N)c23)cc1, which growth is on record?
A: 113%

Q: With Cc1ccc(Nc2nc(SC(C)C)nc(-c3ccccc3)c2C#N)cc1 as the compound, how does the growth read?
A: 118%

Q: Which growth does the source give for COC(=O)c1ccc(NC(=S)N2CCc3ccc([N+](=O)[O-])cc3C2)cc1O here?
A: 97.7%

Q: C#C[C@]1(O)CC[C@H]2[C@@H]3CC=C4c5sc(-c6ccc7c(c6)OCO7)nc5CC[C@]4(C)[C@H]3CC[C@@]21C was tested. Which growth did it give?
A: 46.8%

Q: Which growth does the source give for Nc1ncc(-c2ccc(NS(=O)(=O)c3ccc(Cl)c(Cl)c3)cc2)[nH]1 here?
A: 47.7%

Q: For COc1ccc(OC)c(-c2nc(SCC(=O)c3ccc(Br)cc3)nc(Nc3ccc(S(N)(=O)=O)cc3)c2C#N)c1, which growth is on record?
A: 25.9%

Q: For COc1cc(-c2noc(C[C@@H](NC(=O)OCc3ccccc3)C(C)C)n2)cc(OC)c1OC, which growth is on record?
A: 100%

Q: With CS(=O)(=O)c1ncc(-c2ccccc2)cn1 as the compound, how does the growth read?
A: 103%

Q: With CC(C)(C)c1cc(NC(=O)Nc2ccc(-c3cn4c5c(sc4n3)CCc3c[nH]cc3-5)cc2)no1 as the compound, how does the growth read?
A: 9.58% (active)

Q: How did the growth turn out when O=S(=O)(NCCCNc1nccc(-n2cnc3ccccc32)n1)c1ccc(C(F)(F)F)cc1 was run?
A: 101%

Q: CN1CCN(c2ccc(C(=O)/C=C/c3cc(F)cc(C(F)(F)F)c3)cc2)CC1 was tested. Which growth did it give?
A: 3.06% (active)

Q: Which growth does the source give for CC(=O)Oc1ccccc1C(=O)Nc1ccc(C(=O)/C=C/c2ccncc2)cc1 here?
A: 7.33% (active)

Q: With CCO/C=N/C1=C(C#N)C(c2ccc(Cl)cc2)c2sc3c(CC)cccc3c2O1 (stereo not given) as the compound, how does the growth read?
A: -0.966% (active)

Q: COc1ccccc1C(=O)CSc1nc(Nc2ccc(S(N)(=O)=O)cc2)c2ccccc2n1 was tested. Which growth did it give?
A: 94.5%

Q: How did the growth turn out when CCNC(=O)Oc1ccc(/C(=C(/C)c2ccc(Cl)cc2)c2ccc(OCCN3CCCCCC3)cc2)cc1 was run?
A: 1.41% (active)

Reference: PubChem BioAssay (NCI)
